Results reported in ChEMBL document CHEMBL2218924, “A broad activity screen in support of a chemogenomic map for kinase signalling research and drug discovery” (Biochem J, 2013).

molecular target: Proto-oncogene tyrosine-protein kinase receptor Ret (Homo sapiens) (UniProt P07949); conditions: at 10 µM
Sequence (P07949 whole entry): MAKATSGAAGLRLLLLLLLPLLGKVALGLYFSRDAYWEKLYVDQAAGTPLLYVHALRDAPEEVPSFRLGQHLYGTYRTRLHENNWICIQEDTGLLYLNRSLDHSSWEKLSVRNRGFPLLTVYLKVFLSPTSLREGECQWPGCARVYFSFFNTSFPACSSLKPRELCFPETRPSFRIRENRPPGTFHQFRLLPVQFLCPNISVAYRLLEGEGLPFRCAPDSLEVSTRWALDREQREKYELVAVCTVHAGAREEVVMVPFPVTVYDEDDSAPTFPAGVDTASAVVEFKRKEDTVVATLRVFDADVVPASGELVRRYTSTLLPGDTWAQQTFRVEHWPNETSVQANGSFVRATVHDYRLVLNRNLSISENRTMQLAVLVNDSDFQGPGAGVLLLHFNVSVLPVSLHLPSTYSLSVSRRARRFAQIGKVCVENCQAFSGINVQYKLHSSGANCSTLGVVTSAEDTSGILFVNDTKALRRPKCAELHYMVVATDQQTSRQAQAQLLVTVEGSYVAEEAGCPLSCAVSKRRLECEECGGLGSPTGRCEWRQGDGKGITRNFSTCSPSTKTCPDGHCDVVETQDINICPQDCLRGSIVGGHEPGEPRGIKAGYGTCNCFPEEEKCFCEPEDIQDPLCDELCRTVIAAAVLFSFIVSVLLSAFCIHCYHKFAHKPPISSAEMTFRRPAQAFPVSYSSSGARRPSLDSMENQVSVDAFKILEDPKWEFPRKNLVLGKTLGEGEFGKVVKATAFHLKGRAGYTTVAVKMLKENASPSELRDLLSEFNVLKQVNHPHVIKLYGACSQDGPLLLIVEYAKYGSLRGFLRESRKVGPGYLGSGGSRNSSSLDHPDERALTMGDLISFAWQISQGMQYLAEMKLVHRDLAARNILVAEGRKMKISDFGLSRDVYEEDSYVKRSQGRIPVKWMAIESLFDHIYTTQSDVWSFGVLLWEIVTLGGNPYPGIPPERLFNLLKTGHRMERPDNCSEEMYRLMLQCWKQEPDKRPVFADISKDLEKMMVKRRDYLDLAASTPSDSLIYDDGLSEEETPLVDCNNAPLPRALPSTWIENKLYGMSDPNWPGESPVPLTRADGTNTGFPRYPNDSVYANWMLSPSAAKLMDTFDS

Compound	residual activity [%]
CCC(=O)Nc1ccc2ncnc(Nc3cccc(Br)c3)c2c1	103
Cc1nc2cc3nc(-c4cccs4)cnc3cc2n1C	35
O=C1c2ccccc2-[n+]2ccc3c([nH]c4ccccc43)c21	75
Cc1ccc(S(=O)(=O)/C=C/C#N)cc1	90
N#Cc1cnc2cnc(NCc3cccnc3)cc2c1Nc1ccc(F)c(Cl)c1	62
CC(=O)O/N=C1\C(=C2\C(=O)Nc3cc(Br)ccc32)Nc2ccccc21	-1
CO[C@H]1C[C@@H]2CC[C@@H](C)[C@@](O)(O2)C(=O)C(=O)N2CCCC[C@H]2C(=O)O[C@H]([C@H](C)C[C@@H]2CC[C@@H](O)[C@H](OC)C2)CC(=O)[C@H](C)/C=C(\C)[C@@H](O)[C@@H](OC)C(=O)[C@H](C)C[C@H](C)/C=C/C=C/C=C/1C	107
O=C1NC(=O)/C(=C/c2ccc3c(c2)OC(F)(F)O3)S1	98
CCN(CC)CCCCN1c2ccccc2Oc2ccc(Cl)cc21	117
O=C(Nc1cccc(Nc2cc(Nc3cccc(C(F)(F)F)c3)ncn2)c1)C1CC1	95
Cc1ccc(NC2=CC(=O)c3sc(C)nc3C2=O)cc1	97
COc1ccc(CNc2nc(N(CCO)CCO)nc3c2ncn3C(C)C)cc1	97
Oc1ccc(-c2nc(-c3ccc(F)cc3)c(-c3ccncc3)[nH]2)cc1	47
CC[n+]1c(/C=C/N(C)c2ccccc2)n(-c2ccccc2)c2ccc(-c3nc4ccccc4s3)cc21	100
O=Nc1c(-c2c(O)[nH]c3ccccc23)[nH]c2ccccc12	0
Nc1ccc2ncnc(NCCc3ccc(Oc4ccccc4)cc3)c2c1	55
O=c1c2ccccc2[nH]c(=S)n1CCN1CCC(=C(c2ccc(F)cc2)c2ccc(F)cc2)CC1	108
CC(C)n1cnc2c(NCc3ccccc3)nc(NCCCO)nc21	92

Compound	residual activity [%]
Cc1cc2ncc(-c3ccccc3)nc2cc1C	104
O=c1cc(-c2cccc3c2Sc2ccccc2S3)oc(N2CCOCC2)c1	83
Cc1nc(-c2ccccc2)c(-c2ccncc2)o1	7
CNc1cc2c(Nc3cccc(Br)c3)ncnc2cn1	75
Nc1n[nH]c2nnc(-c3c(-c4ccccc4)nn4ccccc34)cc12	58
CC(=O)c1ccc(N2CCOCC2)cc1O	109
Cc1cncc2cccc(S(=O)(=O)N3CCCN(C(=O)CN)C[C@H]3C)c12	90
O=C1NC(=O)/C(=C\c2ccc3nccnc3c2)S1	96
COc1cc2ncnc(Nc3ccc(O)c(Br)c3)c2cc1OC	1
CCOc1cc2ncnc(Nc3cccc(Br)c3)c2cc1OCC	1
Nc1cccc(-c2cc3c(Oc4cccc(O)c4)ncnc3[nH]2)c1	0
Nc1nc(Nc2ccc(S(N)(=O)=O)cc2)nn1C(=S)Nc1c(F)cccc1F	-1
NC(=O)c1ccc2[nH]c(-c3ccc(Oc4ccc(Cl)cc4)cc3)nc2c1	85
O=C1Nc2cc(Br)ccc2/C1=C1/Nc2ccccc2/C1=N\O	0
Oc1ccc(Nc2nc(-c3ccc(Cl)cc3)cs2)cc1	87
COc1cc2ncnc(Nc3ccc(Oc4ccccc4)cc3)c2cc1OC	7
c1ccc(-c2n[nH]c3c2oc2ccccc23)cc1	47

molecular target: Macrophage-stimulating protein receptor (Homo sapiens) (UniProt Q04912); conditions: at 1 µM
Sequence (Q04912 25-304 limits assumed): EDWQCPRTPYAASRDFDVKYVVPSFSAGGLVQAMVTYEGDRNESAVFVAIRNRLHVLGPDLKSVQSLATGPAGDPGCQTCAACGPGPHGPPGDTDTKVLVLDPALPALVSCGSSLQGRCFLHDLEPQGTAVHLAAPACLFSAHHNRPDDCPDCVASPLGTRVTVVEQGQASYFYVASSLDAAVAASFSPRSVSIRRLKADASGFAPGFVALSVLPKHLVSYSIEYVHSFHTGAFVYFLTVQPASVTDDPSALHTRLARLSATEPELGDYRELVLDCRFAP
Sequence (Q04912 310-1400 limits assumed): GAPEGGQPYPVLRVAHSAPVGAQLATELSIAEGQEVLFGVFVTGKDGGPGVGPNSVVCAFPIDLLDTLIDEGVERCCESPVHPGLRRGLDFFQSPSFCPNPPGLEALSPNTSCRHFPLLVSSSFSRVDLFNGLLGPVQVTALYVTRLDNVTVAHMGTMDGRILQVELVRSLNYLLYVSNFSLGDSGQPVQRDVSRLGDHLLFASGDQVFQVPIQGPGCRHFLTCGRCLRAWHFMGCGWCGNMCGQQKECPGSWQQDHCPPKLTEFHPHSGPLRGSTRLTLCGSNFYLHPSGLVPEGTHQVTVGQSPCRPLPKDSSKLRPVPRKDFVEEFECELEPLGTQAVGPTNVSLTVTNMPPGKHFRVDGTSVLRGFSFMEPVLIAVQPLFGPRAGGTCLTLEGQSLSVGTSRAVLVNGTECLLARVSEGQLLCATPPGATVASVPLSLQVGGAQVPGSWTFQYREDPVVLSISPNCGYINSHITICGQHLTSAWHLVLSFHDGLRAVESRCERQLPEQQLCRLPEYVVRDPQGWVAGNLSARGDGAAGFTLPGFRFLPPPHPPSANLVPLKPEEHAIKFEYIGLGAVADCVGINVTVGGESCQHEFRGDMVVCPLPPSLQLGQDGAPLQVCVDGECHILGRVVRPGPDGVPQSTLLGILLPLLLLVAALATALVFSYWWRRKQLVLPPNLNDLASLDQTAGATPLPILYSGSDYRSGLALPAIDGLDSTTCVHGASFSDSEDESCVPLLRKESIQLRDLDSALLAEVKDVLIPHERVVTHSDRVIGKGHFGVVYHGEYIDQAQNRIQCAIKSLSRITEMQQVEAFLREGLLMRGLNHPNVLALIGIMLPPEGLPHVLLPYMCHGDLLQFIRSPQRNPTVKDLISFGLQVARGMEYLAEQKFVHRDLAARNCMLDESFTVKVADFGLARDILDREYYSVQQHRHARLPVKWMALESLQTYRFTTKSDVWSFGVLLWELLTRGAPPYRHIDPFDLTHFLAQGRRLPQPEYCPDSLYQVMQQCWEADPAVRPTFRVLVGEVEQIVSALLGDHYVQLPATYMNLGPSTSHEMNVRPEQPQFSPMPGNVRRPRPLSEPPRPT

Compound	residual activity [%]
CCC(=O)Nc1ccc2ncnc(Nc3cccc(Br)c3)c2c1	90
Cc1nc2cc3nc(-c4cccs4)cnc3cc2n1C	106
O=C1c2ccccc2-[n+]2ccc3c([nH]c4ccccc43)c21	77
Cc1ccc(S(=O)(=O)/C=C/C#N)cc1	80
N#Cc1cnc2cnc(NCc3cccnc3)cc2c1Nc1ccc(F)c(Cl)c1	100
CC(=O)O/N=C1\C(=C2\C(=O)Nc3cc(Br)ccc32)Nc2ccccc21	85
CO[C@H]1C[C@@H]2CC[C@@H](C)[C@@](O)(O2)C(=O)C(=O)N2CCCC[C@H]2C(=O)O[C@H]([C@H](C)C[C@@H]2CC[C@@H](O)[C@H](OC)C2)CC(=O)[C@H](C)/C=C(\C)[C@@H](O)[C@@H](OC)C(=O)[C@H](C)C[C@H](C)/C=C/C=C/C=C/1C	99
O=C1NC(=O)/C(=C/c2ccc3c(c2)OC(F)(F)O3)S1	100
CCN(CC)CCCCN1c2ccccc2Oc2ccc(Cl)cc21	105
O=C(Nc1cccc(Nc2cc(Nc3cccc(C(F)(F)F)c3)ncn2)c1)C1CC1	96
Cc1ccc(NC2=CC(=O)c3sc(C)nc3C2=O)cc1	79
COc1ccc(CNc2nc(N(CCO)CCO)nc3c2ncn3C(C)C)cc1	76
Oc1ccc(-c2nc(-c3ccc(F)cc3)c(-c3ccncc3)[nH]2)cc1	84
CC[n+]1c(/C=C/N(C)c2ccccc2)n(-c2ccccc2)c2ccc(-c3nc4ccccc4s3)cc21	97
O=Nc1c(-c2c(O)[nH]c3ccccc23)[nH]c2ccccc12	86
Nc1ccc2ncnc(NCCc3ccc(Oc4ccccc4)cc3)c2c1	82
O=c1c2ccccc2[nH]c(=S)n1CCN1CCC(=C(c2ccc(F)cc2)c2ccc(F)cc2)CC1	72
CC(C)n1cnc2c(NCc3ccccc3)nc(NCCCO)nc21	88

Compound	residual activity [%]
Cc1cc2ncc(-c3ccccc3)nc2cc1C	92
O=c1cc(-c2cccc3c2Sc2ccccc2S3)oc(N2CCOCC2)c1	90
Cc1nc(-c2ccccc2)c(-c2ccncc2)o1	87
CNc1cc2c(Nc3cccc(Br)c3)ncnc2cn1	88
Nc1n[nH]c2nnc(-c3c(-c4ccccc4)nn4ccccc34)cc12	66
CC(=O)c1ccc(N2CCOCC2)cc1O	91
Cc1cncc2cccc(S(=O)(=O)N3CCCN(C(=O)CN)C[C@H]3C)c12	89
O=C1NC(=O)/C(=C\c2ccc3nccnc3c2)S1	88
COc1cc2ncnc(Nc3ccc(O)c(Br)c3)c2cc1OC	90
CCOc1cc2ncnc(Nc3cccc(Br)c3)c2cc1OCC	101
Nc1cccc(-c2cc3c(Oc4cccc(O)c4)ncnc3[nH]2)c1	83
Nc1nc(Nc2ccc(S(N)(=O)=O)cc2)nn1C(=S)Nc1c(F)cccc1F	7
NC(=O)c1ccc2[nH]c(-c3ccc(Oc4ccc(Cl)cc4)cc3)nc2c1	74
O=C1Nc2cc(Br)ccc2/C1=C1/Nc2ccccc2/C1=N\O	79
Oc1ccc(Nc2nc(-c3ccc(Cl)cc3)cs2)cc1	95
COc1cc2ncnc(Nc3ccc(Oc4ccccc4)cc3)c2cc1OC	92
c1ccc(-c2n[nH]c3c2oc2ccccc23)cc1	58
